Structures are written as SMILES. Values joined by “and” are separate entries in the source; they are usually repeats but may differ in a detail not shown here. Identical values can stand only once. This is part of a sample that, as a whole, favours compounds with a hit. Of some 83,000 tested, about 20% had one in any assay.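 Single-dose data. Exposure time 48 hours. Values below 10 considered active.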 Active and inactive are the calls of the source.

Some test systems named below: NCI-H23 lung; HOP-62 NSCLC; NCI-H460 lung; HOP-92 NSCLC; NCI-H522 lung; A549/ATCC NSCLC; 786-0 renal; COLO 205 colon; DU-145 prostate; K-562 leukemia; MALME-3M melanoma; MDA-MB-231 breast; RXF 393 renal; SF-268 CNS; SF-295 CNS; SF-539 CNS; UACC-257 melanoma; M14 melanoma; NCI-H226 lung; NCI-H322M lung.
Holding throughout (assay): NCI-60 one-dose screen, 48 h (100 = growth as untreated, 0 = no growth, -100 = all killed)
Holding throughout (conditions): 10 µM unless noted

For the compound `Nc1ccccc1SC(CC(=O)c1ccccc1)c1cccc([N+](=O)[O-])c1` (centres undefined), the growth was 87.1% (inactive) and 90.4% (inactive) in the experiment with NCI-H23 lung; 95.3% (inactive) and 95.4% (inactive) in the experiment with HOP-62 NSCLC; 105% (inactive) and 100% (inactive) with NCI-H460 lung; 95.9% (inactive) with HOP-92 NSCLC; 84.4% (inactive) and 73.3% (inactive) in the experiment on NCI-H522 lung; 95.1% (inactive) and 78.7% (inactive) with A549/ATCC NSCLC. The growth in the experiment with 786-0 renal is 113% (inactive) and 91.8% (inactive); in the experiment with COLO 205 colon, 102% (inactive) and 109% (inactive); in the experiment with DU-145 prostate, 113% (inactive) and 85.5% (inactive); with K-562 leukemia, 61% (inactive) and 7.1% (active); with MALME-3M melanoma, 123% (inactive) and 86.7% (inactive); in the experiment with MDA-MB-231 breast, 86.4% (inactive) and 99.6% (inactive). The growth is 104% (inactive) and 94.7% (inactive) in the experiment on RXF 393 renal; 101% (inactive) and 83.9% (inactive) in the experiment with SF-268 CNS; 83.1% (inactive) and 92.3% (inactive) with SF-295 CNS; 99.6% (inactive) and 105% (inactive) in the experiment on SF-539 CNS; 95% (inactive) and 87.7% (inactive) in the experiment with UACC-257 melanoma; 114% (inactive) and 89.9% (inactive) with M14 melanoma.

As for `O=C(c1ccccc1)C1(Br)CCCCC1`, the growth in the experiment with NCI-H226 lung is 87.5% (inactive); with HOP-62 NSCLC, 96% (inactive); in the experiment with NCI-H460 lung it was 105% (inactive); in the experiment on HOP-92 NSCLC, 88.1% (inactive); with NCI-H522 lung, 95.6% (inactive); in the experiment on A549/ATCC NSCLC it was 96.8% (inactive). Also, the growth in the experiment with 786-0 renal is 91.5% (inactive); with COLO 205 colon it was 129% (inactive); with DU-145 prostate, 105% (inactive); in the experiment with K-562 leukemia, 98% (inactive); with MALME-3M melanoma it was 95.1% (inactive); with MDA-MB-231 breast, 94.3% (inactive). The growth in the experiment on RXF 393 renal was 113% (inactive); in the experiment with SF-268 CNS, 92% (inactive); with SF-295 CNS, 93.4% (inactive); in the experiment with SF-539 CNS, 93.5% (inactive); in the experiment with UACC-257 melanoma, 98.7% (inactive); with M14 melanoma, 98.6% (inactive).

`Cc1onc(-c2c(F)cccc2Cl)c1-c1ncc(-c2ccc(Cl)cc2)o1`: the growth in the experiment with NCI-H226 lung is 76.9% (inactive) and 58.4% (inactive); in the experiment with NCI-H322M lung, 104% (inactive) and 57% (inactive); with HOP-62 NSCLC, 78% (inactive) and 53.4% (inactive); with NCI-H460 lung, 29.6% (inactive) and 3.17% (active); with HOP-92 NSCLC it was 34.2% (inactive) and 73% (inactive); with NCI-H522 lung, 35.1% (inactive). Moreover, the growth in the experiment on A549/ATCC NSCLC was 53.1% (inactive) and 41.4% (inactive); with 786-0 renal, 73.9% (inactive) and 31.6% (inactive); in the experiment with COLO 205 colon it was 53.5% (inactive) and 43.6% (inactive); with DU-145 prostate, 97.2% (inactive) and 50.2% (inactive); with K-562 leukemia, 27.9% (inactive) and 21.5% (inactive); in the experiment with MALME-3M melanoma it was 60.2% (inactive) and 46.6% (inactive). The growth in the experiment on MDA-MB-231 breast was 54.1% (inactive) and 46.3% (inactive); with RXF 393 renal, 89.9% (inactive) and 52.7% (inactive); in the experiment on SF-268 CNS, 66.2% (inactive) and 49.8% (inactive); with SF-295 CNS, 43.8% (inactive) and 42.2% (inactive); in the experiment with SF-539 CNS, 68% (inactive) and 36.5% (inactive); in the experiment on UACC-257 melanoma it was 22.5% (inactive). Moreover, the growth in the experiment with M14 melanoma was 54.8% (inactive) and 46.6% (inactive).

Consider `O=C(NC(=O)c1ccc(F)c(Cl)c1)NC1CC1`, for which the growth in the experiment on NCI-H226 lung was 99.6% (inactive) and 90.7% (inactive); in the experiment with NCI-H322M lung, 113% (inactive) and 110% (inactive); with HOP-62 NSCLC it was 107% (inactive) and 101% (inactive); with NCI-H460 lung it was 100% (inactive) and 102% (inactive); with HOP-92 NSCLC, 99.8% (inactive); in the experiment with NCI-H522 lung it was 75.7% (inactive) and 85.1% (inactive). Besides, the growth in the experiment with A549/ATCC NSCLC was 81.8% (inactive) and 99.2% (inactive); in the experiment on 786-0 renal, 98.7% (inactive) and 94.1% (inactive); with COLO 205 colon, 113% (inactive) and 108% (inactive); in the experiment with DU-145 prostate it was 106% (inactive) and 98.7% (inactive); with K-562 leukemia it was 78.4% (inactive) and 95.9% (inactive); with MALME-3M melanoma it was 107% (inactive) and 98.9% (inactive). Besides, the growth in the experiment on MDA-MB-231 breast was 117% (inactive); in the experiment on RXF 393 renal it was 113% (inactive); in the experiment on SF-268 CNS, 103% (inactive); with SF-295 CNS it was 104% (inactive) and 99.5% (inactive); in the experiment on SF-539 CNS it was 110% (inactive) and 98.4% (inactive); in the experiment on UACC-257 melanoma, 97.3% (inactive) and 103% (inactive). Further, the growth with M14 melanoma was 94.7% (inactive) and 109% (inactive).

Take `COc1ccc2nccc(Cl)c2c1`: the growth in the experiment with NCI-H226 lung was 85.1% (inactive); with HOP-62 NSCLC, 98.4% (inactive); with NCI-H460 lung, 109% (inactive); in the experiment on HOP-92 NSCLC, 98.7% (inactive); in the experiment on NCI-H522 lung it was 90.7% (inactive); in the experiment on A549/ATCC NSCLC, 91.9% (inactive). The growth with 786-0 renal is 94.7% (inactive); with COLO 205 colon, 105% (inactive); in the experiment with DU-145 prostate it was 101% (inactive); in the experiment with K-562 leukemia it was 110% (inactive); in the experiment on MALME-3M melanoma, 103% (inactive); in the experiment on MDA-MB-231 breast, 102% (inactive). For the same compound, the growth with RXF 393 renal was 105% (inactive); in the experiment on SF-268 CNS it was 92.8% (inactive); in the experiment on SF-295 CNS, 107% (inactive); in the experiment on SF-539 CNS, 104% (inactive); in the experiment with UACC-257 melanoma, 91.9% (inactive); in the experiment on M14 melanoma, 107% (inactive).

Take `O=C(N=C1C(=O)C2(CCCCC2)C2(N=C(c3ccccc3)OC2=O)C12CCCCC2)c1ccccc1` (centres undefined): the growth in the experiment with NCI-H226 lung was 70.2% (inactive); in the experiment on HOP-62 NSCLC, 96.8% (inactive); in the experiment with NCI-H460 lung it was 69.5% (inactive); in the experiment on HOP-92 NSCLC, 41.7% (inactive); in the experiment on NCI-H522 lung it was 37.9% (inactive); in the experiment on A549/ATCC NSCLC, 5.7% (active). In addition, the growth in the experiment on 786-0 renal was 77.7% (inactive); in the experiment on COLO 205 colon it was 94% (inactive); in the experiment on DU-145 prostate it was 79% (inactive); with K-562 leukemia it was 54.4% (inactive); in the experiment on MALME-3M melanoma, 77.6% (inactive); in the experiment with MDA-MB-231 breast, 74.4% (inactive). For the same compound, the growth with RXF 393 renal is 69.5% (inactive); in the experiment with SF-268 CNS, 77.8% (inactive); in the experiment with SF-295 CNS, 77.3% (inactive); in the experiment with SF-539 CNS, 82.3% (inactive); with UACC-257 melanoma it was 67.7% (inactive); in the experiment with M14 melanoma, 78% (inactive).

For `Cc1cc(=NO)cc(C)n1O`, the growth was 114% (inactive) in the experiment with NCI-H226 lung; 94.3% (inactive) in the experiment with NCI-H322M lung; 100% (inactive) with HOP-62 NSCLC; 107% (inactive) with NCI-H460 lung; 111% (inactive) in the experiment on HOP-92 NSCLC; 120% (inactive) in the experiment with NCI-H522 lung. Moreover, the growth in the experiment with A549/ATCC NSCLC was 113% (inactive); in the experiment with 786-0 renal, 107% (inactive); in the experiment on COLO 205 colon it was 113% (inactive); with DU-145 prostate, 101% (inactive); in the experiment on K-562 leukemia, 96.8% (inactive); with MALME-3M melanoma, 112% (inactive). The growth was 118% (inactive) in the experiment on MDA-MB-231 breast; 123% (inactive) with RXF 393 renal; 99.2% (inactive) with SF-268 CNS; 94.4% (inactive) with SF-295 CNS; 104% (inactive) with SF-539 CNS; 112% (inactive) in the experiment on UACC-257 melanoma. For the same compound, in the experiment on M14 melanoma, the growth was 108% (inactive).

For the origin of these results see PubChem BioAssay (NCI).
